Measured values reported in PubChem BioAssay (EPA / NIEHS).
Records with an inconclusive call do not appear. Some compounds were tested as several samples or in several runs, with calls that do not always agree. Calls of active or inactive are those of the source. Rule for the calls: active = hit-call score of the fitted dose curve at least 0.9, where 1 is the maximum; inconclusive = response in the unintended direction; inactive = score below 0.9.

Assays:
[1] = ACEA_ER_AUC_viability: ACEA Biosciences xCELLigence Real-Time Cell Analysis on Estrogen Receptor Agonism for Viability (AID 2283782);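 note: hit means loss of impedance signal meaning reduced cell growth or viability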
Method in brief: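 Continuous-exposure impedance cell analysis uses T-47D cells in charcoal-stripped serum, eight 1:4 dilutions topping at 100 uM final, biological duplicate. Area under the growth curve at 80 h is fitted against DMSO baseline.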

[2] = system: zebrafish Estrogen Receptor (ESR2A), gene 317734; assay: ATG_zfER2a_XSP1: Attagene TRANS-FACTORIAL Multi-Species (XSP1) HepG2 Assay for zebrafish Estrogen Receptor (ESR2A) (AID 2283778)
Method in brief: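 Gain-of-signal reporter transcription readout from GAL4-UAS units in transiently transfected HepG2 cells, 24 h exposure, 3 nM 6-alpha-fluorotestosterone co-present. Detection by RT-PCR with capillary electrophoresis fluorescence.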

[3] = molecular target: chicken Estrogen Receptor (ESR1), ESR1 (gene 396099) (UniProt P06212); assay: ATG_chERa_XSP1: Attagene TRANS-FACTORIAL Multi-Species (XSP1) HepG2 Assay for chicken Estrogen Receptor (ESR1) (AID 2283779)
Method in brief: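 Gain-of-signal reporter transcription, relative to DMSO, was scored in transiently transfected HepG2 cells after a 24 h dose. Fluorescence intensity of amplified, digested reporter cDNA fragments served as the endpoint.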

[4] = molecular target: Estrogen receptor (Homo sapiens) (UniProt P03372); assay: ATG_hERa_XSP1: Attagene TRANS-FACTORIAL Multi-Species (XSP1) HepG2 Assay for human Estrogen Receptor (ESR1) (AID 2283780)
Method in brief: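 Reporter transcripts from multiplexed GAL4-UAS units driven by NR-Gal4 chimeras in transiently transfected HepG2 were measured by RT-PCR with capillary electrophoresis 24 h post-dose, with 3 nM 6-alpha-fluorotestosterone present; gain-of-signal relative to DMSO.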

[5] = system: turtle Estrogen Receptor (ESR1), gene 101933533; assay: ATG_trERa_XSP1: Attagene TRANS-FACTORIAL Multi-Species (XSP1) HepG2 Assay for turtle Estrogen Receptor (ESR1) (AID 2283781)
Method in brief: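 Cell-based chimeric NR-Gal4 transactivation; HepG2; 24 h dosing; mRNA reporter detected by RT-PCR and capillary electrophoresis fluorescence.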

[6] = ATG_M_06_XSP1: Attagene TRANS-FACTORIAL Multi-Species (XSP1) HepG2 Assay for M06 Transcription Factor (Internal Marker) (AID 2283790)
Method in brief: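 This background-control readout tracks M06 reporter mRNA, measured by RT-PCR and capillary electrophoresis. HepG2 cells transiently carrying the GAL4-UAS reporter panel were dosed for 24 h with 3 nM 6-alpha-fluorotestosterone added for partial AR stimulation; increases were scored relative to DMSO.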

[7] = ATG_M_61_XSP1: Attagene TRANS-FACTORIAL Multi-Species (XSP1) HepG2 Assay for M61 Transcription Factor (Internal Marker) (AID 2283797)
Method in brief: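 Background-control readout: reporter transcripts measured by RT-PCR and capillary electrophoresis 24 h after dosing transiently transfected HepG2 multi-reporter cells, with 3 nM 6-alpha-fluorotestosterone present. Fitted in the positive direction relative to DMSO.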

[8] = ATG_M_32_XSP1: Attagene TRANS-FACTORIAL Multi-Species (XSP1) HepG2 Assay for M32 Transcription Factor (Internal Marker) (AID 2283799)
Method in brief: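 Reporter transcripts from the M32 internal-control unit measured by RT-PCR, FAM labelling, HpaI digestion and capillary electrophoresis after 24 h compound exposure of transfected HepG2, 3 nM 6-alpha-fluorotestosterone included; DMSO baseline, positive-direction fit.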

[9] = system: zebrafish Peroxisome Proliferator-activated Receptor gamma (PPARg), gene 557037; assay: ATG_zfPPARg_XSP1: Attagene TRANS-FACTORIAL Multi-Species (XSP1) HepG2 Assay for zebrafish Peroxisome Proliferator-activated Receptor gamma (PPARg) (AID 2283801)
Method in brief: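 Trans-activation readout of chimeric zebrafish PPARg–GAL4 in transiently transfected human HepG2 cells, 24 h chemical exposure (medium includes 3 nM 6-alpha-fluorotestosterone). Reporter transcripts measured by RT-PCR and capillary electrophoresis, fitted as gain over DMSO.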

[10] = molecular target: Nuclear receptor subfamily 1 group I member 2 (Mus musculus) (UniProt O54915); assay: ATG_mPXR_XSP1: Attagene TRANS-FACTORIAL Multi-Species (XSP1) HepG2 Assay for mouse Pregnane X Receptor (PXR) (AID 2283803)
Method in brief: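 Transiently transfected HepG2 cells expressing a receptor-Gal4 chimera drive a GAL4-UAS reporter; 3 nM 6-alpha-fluorotestosterone included. Reporter mRNA read 24 h post-dose by RT-PCR and capillary electrophoresis; gain of signal relative to DMSO.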

[11] = molecular target: frog Thyroid hormone Receptor alpha (TRa), thra-a (gene 397942) (UniProt P15204); assay: ATG_frTRa_XSP1: Attagene TRANS-FACTORIAL Multi-Species (XSP1) HepG2 Assay for frog Thyroid hormone Receptor alpha (TRa) (AID 2283804)
Method in brief: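 Reporter transcript induction, measured by RT-PCR with 6-FAM labelling and capillary electrophoresis, 24 hr after dosing transiently transfected HepG2 cells expressing a frog TRa-GAL4 fusion; medium contained 3 nM 6-alpha-fluorotestosterone; increase over DMSO scored.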

AR (gene 367) [12] = molecular target: AR (gene 367) (UniProt P10275); assay: ACEA_AR_agonist_80hr: ACEA Biosciences xCELLigence Real-Time Cell Analysis on Androgen Receptor Agonism for Proliferation (AID 2283783);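 note: hits increase impedance growth signal above DMSO baseline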
Method in brief: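 Real-time cell-growth kinetics were recorded by electrode impedance in 22Rv1 cells exposed to test chemicals up to 100 uM final; the 80 h timepoint served as the readout, fitted upward relative to DMSO controls, in biological duplicate.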

AR (gene 367) [13] = molecular target: AR (gene 367) (UniProt P10275); assay: ACEA_AR_antagonist_80hr: ACEA Biosciences xCELLigence Real-Time Cell Analysis on Androgen Receptor Antagonism for Proliferation (AID 2283787);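 note: 22Rv1 human prostate cancer cells with growth followed by electrical impedance; hits lower the impedance growth signal relative to DMSO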
Method in brief: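 Using 22Rv1 cells held in assay medium, we dosed compounds (100 uM maximum final, 1:4 serial, eight points, 0.5% DMSO at top) and recorded cell-electrode impedance; the 80 hr timepoint was analyzed against DMSO.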

[14] = molecular target: Estrogen receptor beta (Homo sapiens) (UniProt Q92731); assay: ATG_hERb_XSP1: Attagene TRANS-FACTORIAL Multi-Species (XSP1) HepG2 Assay for human Estrogen Receptor (ESR2) (AID 2283788)
Method in brief: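 Multiplexed trans-activation in transfected HepG2: ERβ-Gal4 reporter transcripts after 24 h treatment, detected by RT-PCR plus capillary electrophoresis.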

[15] = molecular target: GAL4 Transcription Factor (Internal Marker), GAL4 (gene 855828) (UniProt P04386); assay: ATG_GAL4_XSP1: Attagene TRANS-FACTORIAL Multi-Species (XSP1) HepG2 Assay for GAL4 Transcription Factor (Internal Marker) (AID 2283789)
Method in brief: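 This background-control endpoint measures GAL4-driven reporter mRNA via RT-PCR and capillary electrophoresis of labelled fragments. Transiently transfected HepG2 cells were treated 24 h, with 3 nM 6-alpha-fluorotestosterone included, and gain-of-signal was fitted against DMSO.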

[16] = molecular target: Peroxisome proliferator-activated receptor gamma (Homo sapiens) (UniProt P37231); assay: ATG_hPPARg_XSP1: Attagene TRANS-FACTORIAL Multi-Species (XSP1) HepG2 Assay for human Peroxisome Proliferator-activated Receptor gamma (PPARg) (AID 2283800)
Method in brief: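 Reporter mRNA induction, measured by RT-PCR with capillary electrophoresis 24 h after dosing, scored as gain over DMSO. Transfected HepG2 cells express exogenous NR-Gal4 chimeras driving GAL4-UAS reporters; medium includes 3 nM 6-alpha-fluorotestosterone.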

[17] = molecular target: mouse Peroxisome Proliferator-activated Receptor gamma (PPARg), Pparg (gene 19016) (UniProt P37238); assay: ATG_mPPARg_XSP1: Attagene TRANS-FACTORIAL Multi-Species (XSP1) HepG2 Assay for mouse Peroxisome Proliferator-activated Receptor gamma (PPARg) (AID 2283802)
Method in brief: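 Readout is reporter mRNA induction, measured by RT-PCR with 6-FAM labelling, HpaI digestion and capillary electrophoresis, 24 h post-dose relative to DMSO. Transient multi-reporter transfection of human HepG2 with mouse PPARg–GAL4 fusion; 3 nM 6-alpha-fluorotestosterone included.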

[18] = molecular target: human Thyroid hormone Receptor alpha (TRa), THRA (gene 7067) (UniProt P10827); assay: ATG_hTRa_XSP1: Attagene TRANS-FACTORIAL Multi-Species (XSP1) HepG2 Assay for human Thyroid hormone Receptor alpha (TRa) (AID 2283805)
Method in brief: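 Reporter transcripts from the human TRa-Gal4 TRANS unit quantified by RT-PCR, fluorescent labeling and capillary electrophoresis after 24 hours of chemical exposure in transfected HepG2 cells; medium contains 3 nM 6-alpha-fluorotestosterone. Positive direction fit against DMSO.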

[19] = system: turtle Thyroid Hormone Receptor, alpha (TRa), gene 101949057; assay: ATG_trTRa_XSP1: Attagene TRANS-FACTORIAL Multi-Species (XSP1) HepG2 Assay for turtle Thyroid Hormone Receptor, alpha (TRa) (AID 2283806)
Method in brief: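 After 24 h chemical exposure, reporter transcripts were measured by RT-PCR with fluorescent primer extension, HpaI digestion and capillary electrophoresis. Cells were transiently transfected HepG2 expressing exogenous NR-Gal4 chimeras; medium contained 3 nM 6-alpha-fluorotestosterone; fitted upward relative to DMSO.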

[20] = STM_H9_NormalizedViability: Cytotoxicity Assessment at 120 hours in the Stemina devTOX quickPredict H9 human embryonic stem cell (hESC)-based Assay (AID 2283784)
Method in brief: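 CellTiter-Fluor RFU, background-subtracted, expressed relative to 0.1% DMSO neutral control by plate. Pluripotent H9 cells; treatment with daily re-dosing. Plates carried 1uM methotrexate (positive) and 5 nM methotrexate (negative) references.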

Sequence of AR (gene 367) (P10275 whole entry, looked up): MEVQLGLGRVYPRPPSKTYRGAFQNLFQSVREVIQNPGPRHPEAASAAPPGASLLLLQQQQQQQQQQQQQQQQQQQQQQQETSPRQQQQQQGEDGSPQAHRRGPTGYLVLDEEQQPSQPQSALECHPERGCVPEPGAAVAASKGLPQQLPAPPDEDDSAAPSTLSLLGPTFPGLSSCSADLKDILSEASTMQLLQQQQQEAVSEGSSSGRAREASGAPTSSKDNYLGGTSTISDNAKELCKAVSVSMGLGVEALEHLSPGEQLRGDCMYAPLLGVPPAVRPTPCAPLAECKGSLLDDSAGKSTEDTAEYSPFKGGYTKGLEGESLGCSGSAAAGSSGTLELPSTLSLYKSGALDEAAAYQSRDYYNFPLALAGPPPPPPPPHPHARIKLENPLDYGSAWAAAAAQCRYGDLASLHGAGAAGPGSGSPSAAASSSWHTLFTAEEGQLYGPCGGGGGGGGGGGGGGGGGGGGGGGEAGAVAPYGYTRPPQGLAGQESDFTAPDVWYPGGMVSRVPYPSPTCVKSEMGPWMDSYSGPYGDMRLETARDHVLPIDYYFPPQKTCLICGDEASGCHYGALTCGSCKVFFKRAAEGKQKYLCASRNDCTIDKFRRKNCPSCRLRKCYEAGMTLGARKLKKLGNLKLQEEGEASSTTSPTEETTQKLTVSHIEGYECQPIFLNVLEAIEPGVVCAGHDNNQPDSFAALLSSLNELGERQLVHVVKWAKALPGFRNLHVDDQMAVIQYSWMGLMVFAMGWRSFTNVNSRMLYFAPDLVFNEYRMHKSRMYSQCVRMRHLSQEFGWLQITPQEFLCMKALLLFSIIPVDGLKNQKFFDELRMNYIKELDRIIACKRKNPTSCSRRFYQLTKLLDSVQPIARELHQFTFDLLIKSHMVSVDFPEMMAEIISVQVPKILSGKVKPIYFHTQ
Sequence of chicken Estrogen Receptor (ESR1), ESR1 (gene 396099) (P06212 whole entry, looked up, the tested form may be a part): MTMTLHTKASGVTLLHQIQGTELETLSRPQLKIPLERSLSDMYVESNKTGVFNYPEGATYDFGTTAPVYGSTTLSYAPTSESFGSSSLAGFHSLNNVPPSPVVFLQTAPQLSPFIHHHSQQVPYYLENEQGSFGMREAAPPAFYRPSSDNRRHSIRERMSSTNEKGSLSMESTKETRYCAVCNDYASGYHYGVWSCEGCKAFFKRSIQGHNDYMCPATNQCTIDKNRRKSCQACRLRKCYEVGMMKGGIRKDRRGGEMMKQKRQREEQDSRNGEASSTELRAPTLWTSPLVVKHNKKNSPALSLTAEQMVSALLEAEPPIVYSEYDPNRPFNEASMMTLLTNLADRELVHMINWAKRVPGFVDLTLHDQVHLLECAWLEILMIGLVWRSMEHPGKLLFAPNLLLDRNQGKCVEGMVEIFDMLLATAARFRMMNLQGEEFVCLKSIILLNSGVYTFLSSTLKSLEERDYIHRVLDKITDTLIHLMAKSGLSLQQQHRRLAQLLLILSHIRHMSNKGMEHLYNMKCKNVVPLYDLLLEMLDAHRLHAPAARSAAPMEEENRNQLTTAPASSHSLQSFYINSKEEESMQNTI
Sequence of Nuclear receptor subfamily 1 group I member 2 (Mus musculus) (O54915 whole entry, looked up, the tested form may be a part): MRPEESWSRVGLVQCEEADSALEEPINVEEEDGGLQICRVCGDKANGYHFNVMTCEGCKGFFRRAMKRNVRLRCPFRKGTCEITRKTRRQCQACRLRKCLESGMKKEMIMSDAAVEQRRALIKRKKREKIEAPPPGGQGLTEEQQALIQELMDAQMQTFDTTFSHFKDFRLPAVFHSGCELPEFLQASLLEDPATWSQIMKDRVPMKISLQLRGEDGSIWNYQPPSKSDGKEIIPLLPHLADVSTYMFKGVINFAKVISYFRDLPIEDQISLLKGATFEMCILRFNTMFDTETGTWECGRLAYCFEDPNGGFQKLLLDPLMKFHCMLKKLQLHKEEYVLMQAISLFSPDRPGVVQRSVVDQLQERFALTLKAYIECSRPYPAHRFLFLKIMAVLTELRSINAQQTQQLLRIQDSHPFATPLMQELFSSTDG
Sequence of Estrogen receptor (Homo sapiens) (P03372 whole entry, looked up, the tested form may be a part): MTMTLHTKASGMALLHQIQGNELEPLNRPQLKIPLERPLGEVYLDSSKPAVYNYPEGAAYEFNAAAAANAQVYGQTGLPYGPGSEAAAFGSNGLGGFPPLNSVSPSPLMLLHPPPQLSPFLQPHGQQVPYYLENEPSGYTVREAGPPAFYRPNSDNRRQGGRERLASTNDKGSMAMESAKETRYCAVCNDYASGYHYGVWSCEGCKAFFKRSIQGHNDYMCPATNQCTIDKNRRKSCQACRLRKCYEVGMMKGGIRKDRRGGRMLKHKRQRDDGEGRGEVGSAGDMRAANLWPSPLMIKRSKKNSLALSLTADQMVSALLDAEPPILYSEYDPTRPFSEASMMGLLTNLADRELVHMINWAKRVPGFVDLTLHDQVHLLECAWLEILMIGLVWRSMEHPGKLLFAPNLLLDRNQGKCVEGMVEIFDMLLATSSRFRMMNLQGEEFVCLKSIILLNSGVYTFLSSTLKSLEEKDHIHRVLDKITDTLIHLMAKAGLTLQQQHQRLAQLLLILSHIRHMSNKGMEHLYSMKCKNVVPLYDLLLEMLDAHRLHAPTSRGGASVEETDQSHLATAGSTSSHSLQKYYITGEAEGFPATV
Sequence of Estrogen receptor beta (Homo sapiens) (Q92731 whole entry, looked up, the tested form may be a part): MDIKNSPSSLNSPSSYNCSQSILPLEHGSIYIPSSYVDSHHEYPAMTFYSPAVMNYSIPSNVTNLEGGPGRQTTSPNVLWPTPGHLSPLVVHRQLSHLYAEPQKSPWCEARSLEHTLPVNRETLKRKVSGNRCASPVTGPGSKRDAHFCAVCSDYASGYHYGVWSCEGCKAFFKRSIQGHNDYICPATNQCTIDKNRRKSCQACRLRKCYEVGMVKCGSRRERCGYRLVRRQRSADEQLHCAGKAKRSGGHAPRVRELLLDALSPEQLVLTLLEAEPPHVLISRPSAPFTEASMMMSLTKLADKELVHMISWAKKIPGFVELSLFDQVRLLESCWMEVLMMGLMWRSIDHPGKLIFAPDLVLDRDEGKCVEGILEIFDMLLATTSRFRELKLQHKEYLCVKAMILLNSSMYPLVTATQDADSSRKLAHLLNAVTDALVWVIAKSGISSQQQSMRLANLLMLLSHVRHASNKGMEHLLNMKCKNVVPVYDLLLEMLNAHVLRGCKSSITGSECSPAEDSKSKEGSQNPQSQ
Sequence of frog Thyroid hormone Receptor alpha (TRa), thra-a (gene 397942) (P15204 whole entry, looked up, the tested form may be a part): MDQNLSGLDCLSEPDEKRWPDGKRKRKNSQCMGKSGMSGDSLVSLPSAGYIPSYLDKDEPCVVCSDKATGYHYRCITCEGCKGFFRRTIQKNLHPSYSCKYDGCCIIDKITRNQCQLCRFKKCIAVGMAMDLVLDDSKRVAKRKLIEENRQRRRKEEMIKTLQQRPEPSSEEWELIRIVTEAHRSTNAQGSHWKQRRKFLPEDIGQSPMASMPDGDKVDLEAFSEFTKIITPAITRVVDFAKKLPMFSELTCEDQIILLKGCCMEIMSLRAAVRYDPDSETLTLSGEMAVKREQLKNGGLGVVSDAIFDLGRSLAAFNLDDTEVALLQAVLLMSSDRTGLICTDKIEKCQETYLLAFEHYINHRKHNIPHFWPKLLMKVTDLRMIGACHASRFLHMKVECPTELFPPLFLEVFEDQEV
Sequence of GAL4 Transcription Factor (Internal Marker), GAL4 (gene 855828) (P04386 whole entry, looked up, the tested form may be a part): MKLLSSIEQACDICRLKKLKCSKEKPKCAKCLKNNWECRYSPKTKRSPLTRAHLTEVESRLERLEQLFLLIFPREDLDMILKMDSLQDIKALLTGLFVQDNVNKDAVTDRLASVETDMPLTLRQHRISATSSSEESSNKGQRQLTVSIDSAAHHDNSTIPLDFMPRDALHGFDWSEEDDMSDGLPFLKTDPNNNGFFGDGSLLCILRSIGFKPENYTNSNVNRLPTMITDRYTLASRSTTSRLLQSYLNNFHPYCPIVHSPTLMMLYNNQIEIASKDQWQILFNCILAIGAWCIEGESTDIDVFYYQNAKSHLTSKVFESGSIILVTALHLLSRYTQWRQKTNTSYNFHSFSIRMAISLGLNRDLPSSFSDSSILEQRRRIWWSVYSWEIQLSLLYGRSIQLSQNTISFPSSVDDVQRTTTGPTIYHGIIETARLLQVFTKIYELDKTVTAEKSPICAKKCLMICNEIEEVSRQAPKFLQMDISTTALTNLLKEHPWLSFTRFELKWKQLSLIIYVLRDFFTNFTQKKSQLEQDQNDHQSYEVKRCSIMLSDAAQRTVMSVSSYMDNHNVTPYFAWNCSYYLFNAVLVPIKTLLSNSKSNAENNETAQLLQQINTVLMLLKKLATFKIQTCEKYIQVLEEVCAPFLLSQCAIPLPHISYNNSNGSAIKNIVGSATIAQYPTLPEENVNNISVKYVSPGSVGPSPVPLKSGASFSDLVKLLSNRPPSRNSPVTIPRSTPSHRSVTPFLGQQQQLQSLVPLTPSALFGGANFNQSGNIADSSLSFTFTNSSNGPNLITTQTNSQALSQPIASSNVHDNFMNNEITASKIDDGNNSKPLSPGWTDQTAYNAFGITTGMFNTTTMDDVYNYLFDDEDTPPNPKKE
Sequence of human Thyroid hormone Receptor alpha (TRa), THRA (gene 7067) (P10827 whole entry, looked up, the tested form may be a part): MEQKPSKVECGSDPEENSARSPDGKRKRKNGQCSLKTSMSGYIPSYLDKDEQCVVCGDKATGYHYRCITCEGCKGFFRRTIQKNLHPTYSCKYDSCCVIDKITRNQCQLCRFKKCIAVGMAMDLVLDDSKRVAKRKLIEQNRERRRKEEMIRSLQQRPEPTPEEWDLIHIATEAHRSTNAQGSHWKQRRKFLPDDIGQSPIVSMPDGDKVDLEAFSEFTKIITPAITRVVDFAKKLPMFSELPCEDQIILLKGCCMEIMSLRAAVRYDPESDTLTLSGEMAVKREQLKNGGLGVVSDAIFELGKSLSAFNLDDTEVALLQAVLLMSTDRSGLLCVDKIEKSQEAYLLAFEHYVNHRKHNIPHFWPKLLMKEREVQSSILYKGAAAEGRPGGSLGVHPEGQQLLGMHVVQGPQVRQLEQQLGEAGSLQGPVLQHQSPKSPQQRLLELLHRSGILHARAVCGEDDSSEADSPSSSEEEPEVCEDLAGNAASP

## NC(=O)N(O)[C@@H]1C=C[C@H](Oc2cccc(Oc3ccc(F)cc3)c2)C1
[1]
  AC50: 92.6 µM (active)

## CC(C)(C)c1ccc(O)c(C(C)(C)C)c1
[1]
  AC50: 17.3 µM (active)

## O=C1OC2(c3ccccc31)c1cc(Br)c(O)c(Br)c1Oc1c2cc(Br)c(O)c1Br
[1]
  outcome: inactive

## CCC(C)(C)C1CCC(O)CC1 (stereo not drawn)
[2]
  outcome: inactive
[3]
  outcome: inactive
[4]
  AC50: 10 µM (active)
[5]
  AC50: 10 µM (active)
[1]
  outcome: inactive
[6]
  outcome: inactive
[7]
  outcome: inactive
[8]
  outcome: inactive
[9]
  outcome: inactive
[10]
  outcome: inactive
[11]
  outcome: inactive

## NCC(F)(F)C(F)(F)C(F)(F)C(F)(F)C(F)(F)C(F)(F)C(F)(F)F
[1]
  outcome: inactive

## CC(=O)NC1(c2cccc(F)c2)CCN(CC[C@@]2(c3ccc(Cl)c(Cl)c3)CN(c3ccccc3)C(=O)CO2)CC1
[1]
  AC50: 11.8 µM (active)

## CC[C@H](c1ccc(O)cc1)[C@@H](CC)c1ccc(O)cc1
[2]
  AC50: 55.2 pM (active)
[3]
  AC50: 20.7 pM (active)
[4]
  AC50: 3.92e-05 µM (active)
[5]
  AC50: 2.26e-05 µM (active)
[1]
  AC50: 83.3 µM (active)
  outcome: inactive
AR (gene 367) [12]
  outcome: inactive
AR (gene 367) [13]
  AC50: 10.9 µM (active)
[14]
  AC50: 62.6 pM (active)
[15]
  outcome: inactive
[6]
  outcome: inactive
[7]
  outcome: inactive
[8]
  outcome: inactive
[16]
  outcome: inactive
[9]
  outcome: inactive
[17]
  outcome: inactive
[10]
  outcome: inactive
[18]
  outcome: inactive
[19]
  outcome: inactive

## COc1cc(CCC(=O)CC(=O)CCc2ccc(O)c(OC)c2)ccc1O
[1]
  outcome: inactive
AR (gene 367) [12]
  outcome: inactive
AR (gene 367) [13]
  AC50: 74.6 µM (active)

## CC(=O)CC(C)(C)O
AR (gene 367) [13]
  outcome: inactive

## COc1ccc([N+](=O)[O-])cc1N
[20]
  outcome: inactive

## Cc1cc(CCN2CCN(c3nsc4ccccc34)CC2)cc2c1NC(=O)CC2(C)C
[1]
  AC50: 18.2 µM (active)
[20]
  AC50: 6.3 µM (active)
AR (gene 367) [13]
  AC50: 18.7 µM (active)
